Counter-ions that a name gives are not always drawn.
Test system: MDA-MB-468
Assay: phospho-S6 immunofluorescence (DAPI-normalised), per-plate z-score; higher = higher phospho-S6 signal (less pathway suppression)
Conditions: 24 h
Protocol: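 GPCR-targeted compound library (MedChemExpress HY-L006) tested on MDA-MB-468 PTEN-null TNBC cells in 384-well plates at 0.1, 1 or 10 uM, combined with vehicle, GDC0941 450 nM or lapatinib 1 uM, for 24 h. Phospho-S6 (S240/244) immunofluorescence normalised to DAPI and expressed as a per-plate z-score; values are the mean of biological triplicates.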

Compound	phospho-S6 immunofluorescence (z-score) (co-treatment: GDC0941 450 nM)	phospho-S6 immunofluorescence (z-score) (co-treatment: lapatinib 1 uM)	phospho-S6 immunofluorescence (z-score) (co-treatment: vehicle)
CN1CCC(OC(c2ccccc2)c2ccccc2)CC1 [Diphenylpyraline (hydrochloride)] (compound 10 µM)	0.68	0.42	-0.04
CNS(=O)(=O)Cc1ccc2[nH]cc(CCN(C)C)c2c1 [Sumatriptan (succinate)] (compound 10 µM)	0.01	0.48	0.55
CCCCC(=O)N(Cc1ccc(-c2ccccc2-c2nnn[nH]2)cc1)[C@H](C(=O)O)C(C)C.CCOC(=O)[C@H](C)C[C@@H](Cc1ccc(-c2ccccc2)cc1)NC(=O)CCC(=O)O (compound 10 µM)	0.23	0.37	0.21
CN1CCC(=C2c3ccccc3CC(=O)c3sccc32)CC1 [Ketotifen (fumarate)] (compound 10 µM)	0.55	-0.44	0.26
CCCc1c2oc(C(=O)O)cc(=O)c2cc2c(=O)cc(C(=O)O)n(CC)c12 [Nedocromil] (compound 10 µM)	-0.69	-0.48	-1.01
O=C(CCCN1CCN(c2ccccn2)CC1)c1ccc(F)cc1 [Azaperone] (compound 10 µM)	0.08	0.77	0.8
CN(C)CCC=C1c2ccccc2C=Cc2ccccc21 [Cyclobenzaprine (hydrochloride)] (compound 10 µM)	0.8	-0.8	-0.18
COc1nc(C)cnc1NS(=O)(=O)c1cccnc1-c1ccc(-c2nnco2)cc1 [Zibotentan] (compound 10 µM)	-2.05	-0.19	-2.06
CC(CCc1ccccc1)NCC(O)c1ccc(O)c(C(N)=O)c1 (configuration not stated) [Labetalol (hydrochloride)] (compound 10 µM)	0.84	-0.16	0.83
